Screens (PubChem)
This is a sample that favours compounds with a hit; in the whole collection about 6% have one here.
DRD3 antagonist: antagonists of human D3 dopamine receptor; P35462; D3R cells, DiscoveRx beta-arrestin luminescence, antagonist mode; stronger effect = lower value; max response, negative = inhibition, %; hit rate 2.5% among 360,000; AID 652054; in the data active = max response below about -50%; inconclusive = no clear call, values can overlap the other calls
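Cells expressing the human receptor were seeded at 1500 cells/well, incubated overnight at 37 degrees C in 5% CO2, then exposed to library compounds with dopamine controls for 90 minutes at 37 degrees C before luminescent detection.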
D1 agonist: agonists of human D1 dopamine receptor. HEK293 T-REx D1 cells, calcium flux, agonist mode. activation, % at 2 µM. hit rate 1% among 360,000; in the data active = activation above about 30%
Target sequence (P21728 whole entry, looked up): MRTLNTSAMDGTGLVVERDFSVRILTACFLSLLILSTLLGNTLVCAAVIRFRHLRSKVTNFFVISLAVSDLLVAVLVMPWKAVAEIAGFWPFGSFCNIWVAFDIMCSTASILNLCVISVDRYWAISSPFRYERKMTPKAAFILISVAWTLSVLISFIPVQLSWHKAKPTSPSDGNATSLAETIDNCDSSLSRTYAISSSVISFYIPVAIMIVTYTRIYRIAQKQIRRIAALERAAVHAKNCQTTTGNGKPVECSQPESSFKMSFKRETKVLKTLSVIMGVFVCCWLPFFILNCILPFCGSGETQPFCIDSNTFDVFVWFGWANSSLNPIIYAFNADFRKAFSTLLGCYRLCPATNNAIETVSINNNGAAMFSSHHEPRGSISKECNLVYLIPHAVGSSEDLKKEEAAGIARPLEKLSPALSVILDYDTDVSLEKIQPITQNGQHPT
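Agonism was scored from calcium flux recorded over 180 s (1 read/s) after pintool compound addition, following a 10-cycle baseline. Cells were inducible force-coupled HEK293 TREx D1, plated overnight at 30 C and loaded with no-wash calcium dye.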
BCR signal inh: chronic active BCR signaling inhibition. ABC-DLBCL IkBa-CBG/CBR reporter, luminescence ratio, 4 h. Potency, µM (titrated, usually from 46.1 µM), most hits filed as inhibitors. hit rate 0.05% among 340,000. AID 493014; active = well fitted inhibition curve with a large enough effect in the signal ratio, with a control signal flat, not every such curve was filed as active; inconclusive = small, poorly fitted or top-dose-only effect, or effect the other way, or a change in a side signal; the % refers to the signal ratio
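Compounds up to 46 uM were incubated four hours with TMD8 cells whose green CBG68 luciferase is fused to IkappaBalpha; red CBR luminescence normalised the signal, and concentration-effect curves were fitted to fusion, red and ratio data.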
D3 ag: activates the human D3 dopamine receptor; hit rate 0.58% among 410,000; AID 652048; D3R DiscoveRx beta-arrestin cells, luminescence, 90 min; P35462; max activation, %; in the data active = max activation above about 30%
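Agonist mode: compounds and dopamine controls were applied to plated cells for 90 min at 37 degrees C after an overnight attachment at 1500 cells/well. Luminescent read-out followed 30 - 60 minutes at room temperature with DiscoveRx detection reagent.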
D1 antagonist: human D1 dopamine receptor antagonism; P21728; HEK293 TREx D1 cells, calcium flux, dopamine EC80; stronger effect = lower value; activity change, negative = inhibition, % at 10 µM; hit rate 3.2% among 360,000; AID 504652; in the data active = activity change below about -30%
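Allosteric or orthosteric antagonism assessed as attenuation of the calcium response to EC80 dopamine, added 180 s after compound, in induced HEK293 Trex D1 cells loaded with no-wash calcium dye.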
D1 PAM: human D1 dopamine receptor positive modulation; potentiation, % at 10 µM; HEK293 TREx D1 cells, calcium flux, dopamine EC20 potentiation; hit rate 0.036% among 360,000; P21728; in the data active = potentiation above about 30%
Large screens that a line does not name were inactive.

COc1ccc(CN(CCc2ccccc2)Cc2ccccc2)cc1OC	BCR signal inh inconclusive
O=C(NCCN1CCN(c2cccc(Cl)c2)CC1)Nc1ccccc1C(F)(F)F	D1 antagonist -43 (no result: DRD3 antagonist, BCR signal inh)
O=C(NCC1CCCO1)C1CCCN(S(=O)(=O)c2ccc(Cl)cc2)C1 (configuration not stated)	BCR signal inh inconclusive, D3 ag 34
COCCCNC(=O)CCc1c(C)nc2nc(-c3cc(OC)cc(OC)c3)nn2c1C	D1 antagonist -31 (no result: DRD3 antagonist, BCR signal inh)
Cc1ccc(S(=O)(=O)NCCNC(=O)C2CCCNC2=O)cc1 (configuration not stated)	D1 antagonist -46
CC(C)(CN1CCN(C(c2ccccc2)c2ccccc2)CC1)NS(=O)(=O)c1ccccc1	DRD3 antagonist -52.6
Cc1nc2[nH]c(=O)n(O)c(=O)c2s1	none (no result: D1 agonist, BCR signal inh, D1 antagonist, D1 PAM)
COc1ccc(N2CCN(C(c3ccccc3OC)c3nnnn3C3CCCC3)CC2)cc1 (configuration not stated)	none
CCOC(=O)C1=CCN(S(=O)(=O)c2ccc(Br)cc2)C1c1cccc(C)c1 (configuration not stated)	none (no result: D1 agonist, BCR signal inh, D1 antagonist, D1 PAM)
O=C(COC(=O)Cc1ccccc1F)Nc1ccc(SC(F)F)cc1	DRD3 antagonist inconclusive, BCR signal inh inconclusive, D1 antagonist -34.9
O=C(c1cnc(N2CCCCC2)c2ccccc12)N1CCN(c2ccc(Cl)cc2)CC1	none (no result: DRD3 antagonist, BCR signal inh)
O=[N+]([O-])c1ccccc1/C=C/CN1CCCCC1	DRD3 antagonist -71
CN(C)CCCN(C(=O)c1ccc(S(=O)(=O)N2CCCCC2)cc1)c1nc2cc3c(cc2s1)OCO3	DRD3 antagonist inconclusive, D1 agonist 33, BCR signal inh inconclusive
CC(C)(NC(=O)c1cc(Cl)c2ccccc2c1O)C(=O)O	D1 antagonist -30
N#C/C(=N/Nc1ccc([N+](=O)[O-])cc1)C(=N)N1CCCCC1	DRD3 antagonist -54
O=C1NC(=Nc2ccccc2Cl)SC1(CO)CO	none
Cc1ccccc1OCC(=O)NNC(=O)Nc1ccc(Cl)cc1	BCR signal inh inconclusive
O=C(NCCCCc1ccccc1)c1ccccc1	BCR signal inh inconclusive
O=C(O)/C=C\C(=O)Nc1ccc(Oc2ccccc2)cc1	D1 antagonist -63
CCOC(=O)C(Cc1ccccc1)NS(=O)(=O)c1ccc(NC(C)=O)cc1 (configuration not stated)	D1 antagonist -31
COc1cc2c(cc1OC)C(c1ccc(F)cc1)N(c1cccc(C#N)c1)C(=O)C2 (configuration not stated)	none (no result: DRD3 antagonist, BCR signal inh)
CN1CCCN(CC(O)COCc2cccs2)CC1 (configuration not stated)	none
Cc1cccc(-n2ncc(C(=O)N3CCOCC3)c2C2CCN(C(=O)OC(C)(C)C)CC2)c1	D1 antagonist -77 (no result: DRD3 antagonist, BCR signal inh)
COc1ccc(C2CC(=O)c3cnc(NC(=O)c4ccccc4)nc3C2)cc1OC (configuration not stated)	BCR signal inh inconclusive
CC(Oc1ccc(Br)cc1)C(=O)NC1CCN(Cc2ccccc2)CC1 (configuration not stated)	DRD3 antagonist -75
NNc1nc2c(-c3cccc(C(F)(F)F)c3)nnn2c2ccccc12	BCR signal inh inconclusive, D3 ag 32
COc1ccc(-c2ccc(NS(=O)(=O)c3cc(C)c(C)cc3C)cc2)nn1	none (no result: DRD3 antagonist, BCR signal inh)
N=c1c2c(-c3ccccc3)c(-c3ccccc3)n(Cc3ccccc3)c2ncn1CCCn1ccnc1	D1 agonist 118, BCR signal inh inconclusive
O=C1C=CC(=O)N1CCCCCCN1C(=O)C=CC1=O	DRD3 antagonist -72, BCR signal inh inconclusive
Cc1cc(N)ccc1-n1c(C)ccc1C	none
CCOc1ccccc1NS(=O)(=O)c1ccc2c(c1)oc(=O)n2C	none (no result: DRD3 antagonist, BCR signal inh)
OCCN1CCN(CCOc2ccccc2-c2ccccc2)CC1	DRD3 antagonist -84.5
O=C(Nc1cccc2c(=O)[nH][nH]c(=O)c12)c1ccc([N+](=O)[O-])cc1	none (no result: D1 agonist, BCR signal inh, D1 antagonist, D1 PAM)
O=[N+]([O-])c1ccc2nc(-c3ccc(Cl)cc3)[nH]c2c1	BCR signal inh inconclusive, D1 antagonist -49
CN(Cc1cnn(-c2ccccc2)c1)C(=O)c1cccc(S(=O)(=O)Nc2ccccc2F)c1	none (no result: D1 agonist, BCR signal inh, D1 antagonist, D1 PAM)
O=C(COc1ccccc1[N+](=O)[O-])Nc1cc(-c2nc3cc(Cl)ccc3o2)ccc1Cl	D1 antagonist -45 (no result: DRD3 antagonist, BCR signal inh)
CCn1cc(Br)c(C(=O)Nc2ccccc2C(=O)OC)n1	D1 antagonist -36
CCOc1ccc(N=Nc2ccc(O)c3ncccc23)cc1	DRD3 antagonist -58, BCR signal inh inconclusive
Clc1c(CSc2nc3ccccc3o2)nc2sccn12	BCR signal inh inconclusive
Cc1ccccc1-n1c2nc(=O)[nH]c(=O)c-2cc2c(Cl)cccc21	none (no result: DRD3 antagonist, BCR signal inh)
Cc1cc(OCC(=O)NC2CCN(Cc3ccccc3)CC2)c2c(C)c(C)c(=O)oc2c1	DRD3 antagonist -82
CC(=O)Nc1ccc(C(=O)/C=C/c2ccco2)cc1	D1 antagonist -77
O=[N+]([O-])c1ccc(CS(=O)c2ccccc2)cc1 (configuration not stated)	none (no result: D1 agonist, BCR signal inh, D1 antagonist, D1 PAM)
CCCCOC(=O)c1ccc(NC(=O)CSc2nc3c(c(=O)[nH]2)CCCC3)cc1	none (no result: DRD3 antagonist, BCR signal inh)
O=C(NCC(c1cccnc1)N1CCc2ccccc2C1)C(=O)Nc1ccccc1F (configuration not stated)	none (no result: DRD3 antagonist, BCR signal inh)
CC(=O)OCCN(C)c1cc(SC(C)C)c2nonc2c1[N+](=O)[O-]	BCR signal inh inconclusive
O=C(NCCCN1CCN(c2ccc(F)cc2)CC1)c1sc2ncccc2c1-n1cccc1	D1 antagonist -37 (no result: DRD3 antagonist, BCR signal inh)
CCCC[C@@H]1CC2=C(C(=O)OC(C)(C)O2)[C@H](c2ccc(C(C)C)cc2)O1	none (no result: D1 agonist, BCR signal inh, D1 antagonist, D1 PAM)
COc1cccc2cc(C(=O)OCC(=O)NC3CCCC(C)C3C)c(=O)oc12 (configuration not stated)	BCR signal inh inconclusive, D3 ag 82 (no result: D1 agonist, D1 antagonist, D1 PAM)
Cc1ccc(S(=O)(=O)N2CCN(Cc3nc4ccc(C)cc4o3)CC2)c(C)c1	none (no result: DRD3 antagonist, BCR signal inh)
COc1ccc(CC(=O)Nc2ccc(S(=O)(=O)N(C)C3CCN(C)CC3)cc2)cc1	none
CCN1CCN(C(=O)c2ccc3c(=O)n(Cc4ccccc4OC)c(=S)[nH]c3c2)CC1	DRD3 antagonist -50
